A selection: hits, their analogues and other compounds. The true share with any hit is near 10%.
BAZ2B block – blocks human BAZ2B | Q9UIF8 | AlphaScreen BAZ2B-H3K14Ac peptide displacement | Potency, µM (top dose mostly 114 µM), for the others: at the top dose activity change, negative = inhibition, most hits filed as inhibitors | hit rate 4.4% among 360,000; also: potency is read from the fitted curve at half-maximal effect; % is scaled to controls: 0 for no effect and ±100 for the full control effect; nearly all actives have a fitted effect of over 60% in size
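AlphaScreen displacement: compounds (up to 110uM) incubated 30 min at room temperature with a preformed 50 nM BAZ2B/50 nM biotinylated H3K14Ac peptide complex in PBS pH 7.4 with Tween-20. Donor and acceptor beads at 10 ug/mL final added, 20 min light-protected before reading.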
G9a inh – blocks human histone lysine methyltransferase G9a. G9a H3K9 monomethylation, AlphaScreen, 2 h. Potency, µM (series often up to 102 µM), for inactives: top-dose activity, negative = inhibition, actives largely listed as inhibitors. hit rate 8.8% among 350,000. AID 504332; also: potency is read from the fitted curve at half-maximal effect; % is scaled to controls: 0 for no effect and ±100 for the full control effect; nearly all actives have a fitted effect of over 75% in size
Target sequence (Q96KQ7 913-1193 limits assumed): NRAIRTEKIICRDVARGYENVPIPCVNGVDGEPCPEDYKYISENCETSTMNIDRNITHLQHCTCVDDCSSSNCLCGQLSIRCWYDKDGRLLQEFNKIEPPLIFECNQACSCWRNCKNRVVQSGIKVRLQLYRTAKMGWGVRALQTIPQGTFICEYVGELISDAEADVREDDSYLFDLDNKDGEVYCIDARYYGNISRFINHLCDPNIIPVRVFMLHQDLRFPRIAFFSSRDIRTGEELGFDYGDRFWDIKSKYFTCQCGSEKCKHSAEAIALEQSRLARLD
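Signal arises when biotinylated H3K9 peptide, once monomethylated, bridges streptavidin donor and antibody-captured acceptor beads. Enzyme at 20 nM was preincubated 15 min with test compounds; peptide 500 nM and SAM 20 uM then reacted for 2 h.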
HP1b chromo inh – HP1-beta chromodomain-methylated histone interaction inhibition; P83916; AlphaScreen HP1-beta / biotin-H3K9me3 peptide binding; Potency, µM (top dose mostly 114 µM), without a hit: at the highest dose activity change, negative = inhibition, usual class: inhibitors; hit rate 0.56% among 390,000; AID 540317; also: potency is read from the fitted curve at half-maximal effect; nearly all actives have a fitted effect of over 70% in size
Target sequence (P83916 whole entry, looked up): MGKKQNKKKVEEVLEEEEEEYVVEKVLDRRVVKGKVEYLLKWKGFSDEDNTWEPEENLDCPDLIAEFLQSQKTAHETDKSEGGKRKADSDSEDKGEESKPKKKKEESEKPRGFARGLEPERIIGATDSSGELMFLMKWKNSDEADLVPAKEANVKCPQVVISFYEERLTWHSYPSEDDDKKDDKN
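AlphaScreen: HP1-beta (50 nM) preformed 30 min with biotin-H3(1-18)K9me3 peptide (50 nM) in PBS pH 7.4, 0.01% Tween-20. Compound added for 30 min at RT, then streptavidin donor/nickel chelate acceptor beads (10 ug/mL) for 30 min.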
CtBP-E1A inh – blocks the CtBP interaction with E1A; AlphaScreen GST-E1A/His-CtBP binding, 1536-well; stronger effect = lower value; activity change, % (concentration not given with the values); hit rate 0.49% among 340,000; AID 651724; in the data active = activity change below about -65%; inconclusive = mostly about -30% to -63%; also: % is scaled to controls: 0 for no effect and ±100 for the full control effect
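AlphaScreen with 125 nM GST-E1A and 125 nM His-CtBP (5X stocks) in Tris pH 8.0, 300 mM NaCl, BSA, Tween 20, TCEP. Compounds preincubated 2 h at 37 deg C, then glutathione donor/nickel acceptor beads added for 1 h at 37 deg C in dark.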
JMJD2A Tudor – blocks the human JMJD2A Tudor domain | O75164 | AlphaScreen JMJD2A-Tudor / H3K4me3 peptide binding | Potency, µM (highest dose often 114 µM), without a hit: at the highest dose activity change, negative = inhibition, most hits filed as inhibitors | hit rate 4.4% among 390,000 | AID 504339; also: potency is read from the fitted curve at half-maximal effect; % is scaled to controls: 0 for no effect and ±100 for the full control effect; nearly all actives have a fitted effect of over 50% in size
Six1-Eya2 inh – Six1/Eya2 interaction inhibition; hit rate 0.56% among 360,000; AlphaScreen GST-Six1/His-Eya2 binding, biochemical; stronger effect = lower value; AID 651725; activity change, % (concentration not given with the values); in the data active = activity change below about -65%; inconclusive = mostly about -30% to -63%; also: % is scaled to controls: 0 for no effect and ±100 for the full control effect
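AlphaScreen with GST-Six1 and His-Eya2 (5X mix: 250 nM and 500 nM), glutathione donor and nickel acceptor beads; buffer 50 mM Tris pH 8.0, 300 mM NaCl, 1 mM TCEP; 1 h at 37 C in the dark.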
An asterisk follows results filed as active; ? = inconclusive; . = no result shown; [ ] = another dose, or the depositor's remark. Unless noted, calls follow the shape of the dose curve; as a rule, active = well fitted inhibition curve with a large enough effect; inconclusive = small, poorly fitted or top-dose-only effect; inactive = no such curve, though single readings can be large or run the other way.

SMILES	BAZ2B block	G9a inh	HP1b chromo inh	CtBP-E1A inh	JMJD2A Tudor	Six1-Eya2 inh
COC(=O)c1cc2oc(C)cc2n1Cc1cccc(Cl)c1	-39%	14µM*	18%	.	17%	.
COc1ccc(CNC(=O)Cn2ccc3cc(S(=O)(=O)N4CCCCCC4)ccc32)cc1OC	-8%	-2%[59 µM]	3%	.	-23%	.
CCOC(=O)c1c(C)oc2ncnc(N3CCN(c4ccccc4F)CC3)c12	-5%	-7%[59 µM]	33%	.	-7%	.
Cc1cc(C)cc(Nc2ncc3c(n2)CC(c2ccco2)CC3=O)c1 (stereo unspecified)	-31%	?	?	-6	89µM*	-12
COc1ccc(NS(=O)(=O)c2ccc(NC(=S)NC(=O)c3ccc(Br)cc3)cc2)nn1	?	18µM*	-33%	-4	?	-10
CCCN1C(=O)C(NC(=O)c2ccccc2OC)(C(F)(F)F)C(C(=O)OC)=C1C (stereo unspecified)	-14%	-2%[59 µM]	37%	.	5%	.
CCc1nc2ccc(C(=O)NCCCn3ccnc3)cn2c1N(CC)CCOC	.	.	.	4	.	5
COc1cc(CNc2cc(C)ccc2C)cc(OC)c1OC	?	-22%[59 µM]	-16%	-7	?	-15
Cc1ccccc1CSc1nnc(NC(=O)Cc2cccs2)s1	71µM*	5%	35%	9	-21%	-9
Cc1ccc(NC(=O)Cn2c(=O)nc(-c3ccccc3F)c3cc(Cl)ccc32)c(Br)c1	-23%	-14%[59 µM]	39%	.	-2%	.
COc1cc(NC(=S)NC2CC(C)(C)NC(C)(C)C2)c(OC)cc1Cl	-30%	50µM*	38%	-12	-18%	1
CCN(CC)S(=O)(=O)c1ccc(N2CCCC2)c(NS(=O)(=O)c2ccccc2)c1	10%	3%[59 µM]	33%	-8	-25%	-3
CCn1c(SCC(=O)N2CCN(c3ccc(F)cc3)CC2)nc2ccccc2c1=O	-34%	-22%[59 µM]	-12%	-3	-16%	11
O=C(Nc1cccc(F)c1)C1CCN(c2nc3ccccc3[nH]2)CC1	-1%	5%[59 µM]	28%[57 µM]	.	0%	.
Cc1ccc(Sc2ncccc2[N+](=O)[O-])cc1	?	?	?	-22	45µM*	-22
COc1ccc(C(=O)NC(=S)Nc2ccc(S(N)(=O)=O)cc2)cc1	-10%	?	18%	0	-15%	-1
CC(=O)Nc1ccc2nc(NC(=O)c3cccs3)sc2c1	-26%	45µM*	35%	-11	-10%	6
c1coc(-c2nc3cc4ccccc4cc3nc2-c2ccco2)c1	.	.	7.9µM*	.	7.9µM*	.
COC(=O)C1CCN(Cc2ccc(C)cc2)CC1	3%	2%[59 µM]	38%	-5	-15%	14
Clc1cccc(-c2nc3ccccn3c2Nc2ccc3c(c2)OCCO3)c1	11µM*	?	?	.	22µM*	.
Cc1ccc(C2N(c3nccs3)C(=O)C3CCCN32)cc1 (stereo unspecified)	?	13µM*	14%	-2	20µM*	-1
COc1ccc(Nc2nc(N)nc(COc3ccc(OC)cc3)n2)cc1	10%	17%[59 µM]	39%	4	-12%	5
CC(C)CN(C(=O)CN1CCN(c2ccc(O)cc2)CC1)c1c(N)n(CC(C)C)c(=O)[nH]c1=O	-6%	?	50µM*	10	?	9
COc1ccc(CCC(=O)OCC(=O)c2c(N)n(CC(C)C)c(=O)n(C)c2=O)cc1	?	79µM*	10%	4	-14%	7
C/C(=N\NC(=O)Cc1ccc(Cl)cc1)c1cccnc1	-3%	5%	33%	-11	-3%	-8
SMILES	BAZ2B block	G9a inh	HP1b chromo inh	CtBP-E1A inh	JMJD2A Tudor	Six1-Eya2 inh
CCN(CC(=O)Nc1ccccc1OC)C(=O)CSCC(=O)Nc1cccc(C)c1	.	.	51%	3	3%	-10
CC(C)Cn1cc(C(=O)N2CCN(c3cccc(Cl)c3)CC2)c2c3ccccc3n(C)c2c1=O	-30%	?	17%	.	-21%	.
C=CCn1c(SCCN2CCCCC2)nc2c1c(=O)[nH]c(=O)n2C	10%	?	29%	0	-14%	3
CCc1c(C)sc(NC(=O)Cn2nc(C(F)(F)F)c3c2CCCC3)c1C#N	10%	14µM*	-10%	2	4%	1
CCc1nnc(NC(=O)COc2ccc3c(c2)OCO3)s1	4%	45µM*	-30%	-5	-8%	2
COc1ccccc1C(=O)Nc1ccnn1C1CCN(CCCc2ccccc2)CC1	-13%[57.1 µM]	18%	0%	-5	-20%	-1
CCn1c(CCNC(=O)c2ccc(Cl)cc2)n[nH]c1=S	5%	?	21%	-3	10µM*	2
O=C(/C=C/c1ccc(Cl)c([N+](=O)[O-])c1)Nc1ccc(N2CCCC2)c(Cl)c1	-16%	-3%[59 µM]	24%	-6	-1%	2
Cc1cccc(NC2CNC(=O)NC2=O)c1 (stereo unspecified)	.	.	5%	1	-19%	6
Cc1ccc(C2c3c(oc4ccccc4c3=O)C(=O)N2c2ccc(C)cn2)cc1 (stereo unspecified)	-2%	?	15%	.	-14%	.
COc1ccc(-c2nnc3c4ccccc4c(C)nn23)cc1S(=O)(=O)N1CCN(CCO)CC1	-6%	5%[59 µM]	-5%	-82*	-27%	-71*
CCOc1ccc(-n2nc(CO)c(C(=O)NCc3cccc(OC)c3)n2)cc1	10%	13%[59 µM]	5%	.	-14%	.
COc1ccc(CNc2ccnc(-c3ccccc3Cl)n2)c(OC)c1	.	5%[0.501 µM]	.	.	.	.
CCn1c(-c2cc(-c3ccccc3)sc2N)n[nH]c1=S	-20%	1.1µM*	27%	-8	-29%	-15
O=C(Cc1ccccc1)Nc1cccc(N2C(=O)C=CC2=O)c1	?	0.35µM*	?	-6	20µM*	-29
O=C(NCCc1ccccc1)C1CCCN(C(=O)Nc2ccc(F)cc2)C1 (stereo unspecified)	7%	13%	7%	-6	-6%	12
CCOC(=O)c1c(C)[nH]c(C)c1C(=O)COc1ncnc2cc([N+](=O)[O-])ccc12	?	-10%	-3%	-70*	-29%	-76*
CC(C)C(=O)N1CCC1(C)C(=O)NCc1ccc(F)cc1Cl (stereo unspecified)	.	.	.	-4	.	-8
COc1ccccc1C(=O)COC(=O)CNC(=O)c1ccc(Br)o1	1%	50µM*	50%	11	-14%	0

Assay outcomes: PubChem, National Center for Advancing Translational Sciences (NCATS)
